Assay results taken from ChEMBL document CHEMBL3988442, “University of Dundee, Small-Polar-MMV Screening Library” (2021).
For some of these results: Potency and affinity values are given separately.

Assays:
Set-up in all cases: scale not given: direction of the effect not stated beside the values
[1] = target: Protein translocase subunit SecA (Escherichia coli (strain K12)) (UniProt P10408); assay: Assay to Identify E. coli SecA ATPase Inhibitors; assay type: functional; details: 30 µM
[2] = target: T1, Ubiquitin-activating enzyme e1, putative (Leishmania donovani (strain BPK282A1)) (UniProt E9BSI1); assay: Leishmania donovani Ubiquitin Activating Enzyme (LdE1); assay type: functional; details: 30 µM
T1 sequence (whole entry): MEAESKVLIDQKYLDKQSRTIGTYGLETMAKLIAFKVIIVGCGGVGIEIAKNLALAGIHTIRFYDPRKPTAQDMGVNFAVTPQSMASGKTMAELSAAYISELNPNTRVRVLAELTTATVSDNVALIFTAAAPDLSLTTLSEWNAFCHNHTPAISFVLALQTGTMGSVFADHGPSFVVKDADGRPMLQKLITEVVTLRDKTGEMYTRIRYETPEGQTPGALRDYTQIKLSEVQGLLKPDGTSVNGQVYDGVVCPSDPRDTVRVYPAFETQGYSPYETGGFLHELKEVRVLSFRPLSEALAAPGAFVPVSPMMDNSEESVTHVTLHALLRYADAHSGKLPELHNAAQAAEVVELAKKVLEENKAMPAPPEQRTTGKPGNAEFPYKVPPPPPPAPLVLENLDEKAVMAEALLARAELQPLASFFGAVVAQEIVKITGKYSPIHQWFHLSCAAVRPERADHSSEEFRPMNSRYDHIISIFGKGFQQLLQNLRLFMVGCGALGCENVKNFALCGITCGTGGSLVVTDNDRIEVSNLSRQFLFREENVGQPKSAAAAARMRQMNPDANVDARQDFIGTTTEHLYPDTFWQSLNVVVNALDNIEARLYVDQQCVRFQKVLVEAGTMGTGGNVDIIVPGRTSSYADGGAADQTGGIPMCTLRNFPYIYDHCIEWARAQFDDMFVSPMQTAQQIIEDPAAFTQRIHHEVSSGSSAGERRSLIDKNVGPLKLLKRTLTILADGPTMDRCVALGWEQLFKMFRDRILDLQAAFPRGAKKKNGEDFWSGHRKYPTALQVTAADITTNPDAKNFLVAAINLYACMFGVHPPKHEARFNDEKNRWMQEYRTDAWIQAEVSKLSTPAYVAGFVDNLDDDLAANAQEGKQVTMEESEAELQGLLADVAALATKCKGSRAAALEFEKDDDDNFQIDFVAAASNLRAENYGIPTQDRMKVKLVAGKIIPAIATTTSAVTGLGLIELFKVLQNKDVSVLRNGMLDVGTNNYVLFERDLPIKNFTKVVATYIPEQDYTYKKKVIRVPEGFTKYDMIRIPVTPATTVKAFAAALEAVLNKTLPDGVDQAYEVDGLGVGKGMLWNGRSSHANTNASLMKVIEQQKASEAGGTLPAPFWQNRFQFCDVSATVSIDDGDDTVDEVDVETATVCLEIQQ

[3] = target: AMP-activated protein kinase, AMPK (Homo sapiens) (UniProt P54646+O43741+P54619+Q9UGJ0+Q9Y478+Q13131+Q9UGI9); assay: AMP-dependent Kinase enzyme assay. An in vitro enzyme assay that detects ADP turnover that is directly proportional to AMPK activity. This uses naive AMPK that is activated during the assay with MK-8722; assay type: functional; details: 30 µM
[4] = target: Sialic acid-binding Ig-like lectin 9 (Homo sapiens) (UniProt Q9Y336); assay: Hs-Siglec9 ALPHAscreen SOP 20170721; details: 10 µM
Trypanosoma cruzi = assay: Trypanosoma cruzi phosphomannomutase and mannose-1-phosphate guanylyltransferase assay; assay type: functional; details: 10 µM
[5] = target: T2, Arginase-2, mitochondrial (Homo sapiens) (UniProt P78540); assay: in vitro enzyme assay to detect the production of urea directly proportional to the activity of Arginase II; assay type: functional; details: 33.3 µM; further: in the data most compounds retested in dose-response had high values
T2 sequence (whole entry): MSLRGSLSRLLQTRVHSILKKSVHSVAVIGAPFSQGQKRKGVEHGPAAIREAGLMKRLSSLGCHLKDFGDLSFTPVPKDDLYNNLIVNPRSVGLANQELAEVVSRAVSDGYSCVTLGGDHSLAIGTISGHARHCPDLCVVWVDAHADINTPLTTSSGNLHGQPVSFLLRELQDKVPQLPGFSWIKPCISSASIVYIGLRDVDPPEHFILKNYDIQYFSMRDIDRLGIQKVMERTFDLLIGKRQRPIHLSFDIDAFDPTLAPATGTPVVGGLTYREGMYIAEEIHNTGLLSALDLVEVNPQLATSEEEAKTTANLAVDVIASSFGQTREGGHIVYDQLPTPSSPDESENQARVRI

[6] = target: T3, Proteasome subunit beta (Trypanosoma cruzi) (UniProt O96673); assay: Trypanosoma cruzi proteasome chymotrypsin-like activity (TcProtChymo) assay.; further: in the data most compounds retested in dose-response had high values; assay type: functional; details: 9.37 µM
T3 sequence (whole entry): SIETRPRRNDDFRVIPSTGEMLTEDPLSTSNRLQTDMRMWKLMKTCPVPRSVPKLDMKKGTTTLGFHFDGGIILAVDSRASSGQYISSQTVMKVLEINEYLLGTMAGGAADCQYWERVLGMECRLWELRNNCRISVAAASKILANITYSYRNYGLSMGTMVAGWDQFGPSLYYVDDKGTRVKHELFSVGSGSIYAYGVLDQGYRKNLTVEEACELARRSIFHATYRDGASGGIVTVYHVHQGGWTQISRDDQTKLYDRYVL

Homo sapiens = organism: Homo sapiens; assay: To identify inhibition of the IFN signalling (Jak-Stat) pathway via expression of an eGFP reporter gene under the control of an IFN-stimulated response element (ISRE) containing MxA promoter.; assay type: functional; details: 30 µM
[7] = target: T4, Tyrosyl-tRNA synthetase, putative (Trypanosoma cruzi (strain CL Brener)) (UniProt Q4DSP6); assay: Trypanosoma cruzi tyrosyl tRNA synthetase (TcYRS) _High Tyrosine SOP; assay type: functional; details: 30 µM; further: in the data most compounds retested in dose-response had high values
T4 sequence (whole entry): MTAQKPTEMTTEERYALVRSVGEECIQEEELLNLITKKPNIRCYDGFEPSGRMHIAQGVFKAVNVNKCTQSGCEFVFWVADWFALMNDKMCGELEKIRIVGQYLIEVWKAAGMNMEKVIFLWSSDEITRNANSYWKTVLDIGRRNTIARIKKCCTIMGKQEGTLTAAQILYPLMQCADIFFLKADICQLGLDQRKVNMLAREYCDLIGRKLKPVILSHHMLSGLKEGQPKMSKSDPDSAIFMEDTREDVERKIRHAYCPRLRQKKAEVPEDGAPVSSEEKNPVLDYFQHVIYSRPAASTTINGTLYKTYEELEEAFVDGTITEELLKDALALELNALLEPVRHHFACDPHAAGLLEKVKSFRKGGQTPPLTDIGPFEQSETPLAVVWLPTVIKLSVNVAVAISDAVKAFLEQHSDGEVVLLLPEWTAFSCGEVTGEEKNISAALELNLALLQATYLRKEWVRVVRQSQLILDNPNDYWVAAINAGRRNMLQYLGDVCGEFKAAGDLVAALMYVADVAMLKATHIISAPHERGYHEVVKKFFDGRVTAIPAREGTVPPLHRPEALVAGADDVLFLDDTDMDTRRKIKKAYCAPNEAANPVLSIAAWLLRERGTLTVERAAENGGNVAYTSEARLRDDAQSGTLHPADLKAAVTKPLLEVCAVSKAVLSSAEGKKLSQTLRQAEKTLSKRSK

[8] = target: T4, Tyrosyl-tRNA synthetase, putative (Trypanosoma cruzi (strain CL Brener)); assay: Trypanosoma cruzi tyrosyl tRNA synthetase (TcYRS) SOP; assay type: functional; details: 30 µM
[9] = target: Chromo domain-containing protein 1 (Saccharomyces cerevisiae (strain ATCC 204508 / S288c) (Baker's yeast)) (UniProt P32657); assay: ScCHD-1 Enzyme Inhibition Assay; assay type: functional; details: 30 µM; further: in the data most compounds retested in dose-response had high values
Chain of Chromo domain-containing protein 1 (Saccharomyces cerevisiae (strain ATCC 204508 / S288c) (Baker's yeast)) (P32657 whole entry, the tested form may be a part): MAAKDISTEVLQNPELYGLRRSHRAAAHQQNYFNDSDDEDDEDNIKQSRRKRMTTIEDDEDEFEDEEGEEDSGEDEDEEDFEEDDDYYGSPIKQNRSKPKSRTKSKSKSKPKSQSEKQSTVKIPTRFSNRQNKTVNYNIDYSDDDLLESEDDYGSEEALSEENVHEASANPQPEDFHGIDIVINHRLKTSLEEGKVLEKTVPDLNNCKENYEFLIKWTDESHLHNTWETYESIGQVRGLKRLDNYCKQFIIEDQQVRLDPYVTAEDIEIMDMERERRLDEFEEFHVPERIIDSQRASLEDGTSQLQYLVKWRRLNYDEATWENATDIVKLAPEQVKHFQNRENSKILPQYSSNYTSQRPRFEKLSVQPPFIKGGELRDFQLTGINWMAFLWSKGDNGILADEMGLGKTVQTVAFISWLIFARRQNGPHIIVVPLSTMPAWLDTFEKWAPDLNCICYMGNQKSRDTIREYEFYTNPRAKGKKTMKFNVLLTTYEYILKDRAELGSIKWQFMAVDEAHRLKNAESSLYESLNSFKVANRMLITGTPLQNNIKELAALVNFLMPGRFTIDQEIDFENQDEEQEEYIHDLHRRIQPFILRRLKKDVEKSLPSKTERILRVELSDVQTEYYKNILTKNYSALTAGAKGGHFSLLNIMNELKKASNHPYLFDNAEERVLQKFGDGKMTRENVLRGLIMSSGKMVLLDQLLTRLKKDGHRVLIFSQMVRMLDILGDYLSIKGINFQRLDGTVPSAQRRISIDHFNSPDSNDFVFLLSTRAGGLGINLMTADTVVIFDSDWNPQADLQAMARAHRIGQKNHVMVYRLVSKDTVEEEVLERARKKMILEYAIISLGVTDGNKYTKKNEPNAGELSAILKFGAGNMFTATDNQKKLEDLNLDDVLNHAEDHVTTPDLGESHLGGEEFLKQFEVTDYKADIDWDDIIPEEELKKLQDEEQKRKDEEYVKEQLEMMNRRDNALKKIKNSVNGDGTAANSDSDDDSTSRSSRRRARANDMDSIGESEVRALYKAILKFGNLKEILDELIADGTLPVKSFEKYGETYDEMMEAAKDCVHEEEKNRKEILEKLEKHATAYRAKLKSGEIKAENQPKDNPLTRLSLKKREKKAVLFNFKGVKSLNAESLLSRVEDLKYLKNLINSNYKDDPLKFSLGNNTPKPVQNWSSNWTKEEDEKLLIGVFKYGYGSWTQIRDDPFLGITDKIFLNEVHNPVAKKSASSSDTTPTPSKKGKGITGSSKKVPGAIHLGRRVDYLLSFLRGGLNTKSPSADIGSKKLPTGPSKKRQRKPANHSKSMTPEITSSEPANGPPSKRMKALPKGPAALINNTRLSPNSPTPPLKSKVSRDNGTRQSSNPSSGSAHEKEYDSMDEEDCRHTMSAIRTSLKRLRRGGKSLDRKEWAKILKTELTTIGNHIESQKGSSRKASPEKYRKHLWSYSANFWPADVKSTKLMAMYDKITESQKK

Chain of Sialic acid-binding Ig-like lectin 9 (Homo sapiens) (Q9Y336 whole entry): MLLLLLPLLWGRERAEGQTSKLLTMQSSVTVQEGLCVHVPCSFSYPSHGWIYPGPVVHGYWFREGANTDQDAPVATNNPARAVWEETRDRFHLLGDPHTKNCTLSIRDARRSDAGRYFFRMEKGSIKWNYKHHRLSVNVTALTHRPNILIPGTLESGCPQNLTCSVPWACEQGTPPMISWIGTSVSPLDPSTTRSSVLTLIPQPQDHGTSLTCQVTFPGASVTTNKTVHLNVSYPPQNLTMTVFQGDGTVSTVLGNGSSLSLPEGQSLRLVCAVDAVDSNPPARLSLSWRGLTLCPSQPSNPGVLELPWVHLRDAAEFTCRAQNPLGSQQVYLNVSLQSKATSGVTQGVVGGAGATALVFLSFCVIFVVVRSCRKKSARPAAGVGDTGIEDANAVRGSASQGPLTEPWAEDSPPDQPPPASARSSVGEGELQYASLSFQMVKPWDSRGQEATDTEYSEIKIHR
Chain of Protein translocase subunit SecA (Escherichia coli (strain K12)) (P10408 whole entry): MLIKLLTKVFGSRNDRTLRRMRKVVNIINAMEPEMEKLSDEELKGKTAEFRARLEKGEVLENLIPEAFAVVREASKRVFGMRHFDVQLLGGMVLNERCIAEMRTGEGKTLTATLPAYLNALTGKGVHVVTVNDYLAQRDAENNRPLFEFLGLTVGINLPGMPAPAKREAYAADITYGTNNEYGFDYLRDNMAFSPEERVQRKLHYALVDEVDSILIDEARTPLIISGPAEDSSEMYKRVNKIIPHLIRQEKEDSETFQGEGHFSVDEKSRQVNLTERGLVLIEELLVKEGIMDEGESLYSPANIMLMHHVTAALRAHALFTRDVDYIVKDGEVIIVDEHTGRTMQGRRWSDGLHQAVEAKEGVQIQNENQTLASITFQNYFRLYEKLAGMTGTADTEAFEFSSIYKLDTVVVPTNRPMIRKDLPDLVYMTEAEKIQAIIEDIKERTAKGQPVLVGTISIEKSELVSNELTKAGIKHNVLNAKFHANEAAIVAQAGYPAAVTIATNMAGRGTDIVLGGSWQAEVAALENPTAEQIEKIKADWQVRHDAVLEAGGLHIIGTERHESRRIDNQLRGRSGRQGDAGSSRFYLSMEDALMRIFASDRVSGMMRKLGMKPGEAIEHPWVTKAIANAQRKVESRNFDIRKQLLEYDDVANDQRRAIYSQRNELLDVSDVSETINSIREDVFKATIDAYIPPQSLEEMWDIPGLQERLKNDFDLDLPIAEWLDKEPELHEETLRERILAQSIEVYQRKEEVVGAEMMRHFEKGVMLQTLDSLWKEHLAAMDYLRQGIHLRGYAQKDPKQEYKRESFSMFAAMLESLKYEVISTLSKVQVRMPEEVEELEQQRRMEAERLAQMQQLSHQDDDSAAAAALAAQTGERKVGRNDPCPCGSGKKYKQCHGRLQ

Row | Compound | Percent Effect [1] [%] | Percent Effect [2] [%] | Percent Effect [3] [%] | Percent Effect [4] [%] | Percent Effect (Trypanosoma cruzi) [%] | Percent Effect [5] [%] | Percent Effect [6] [%] | Percent Effect (Homo sapiens) [%] | Percent Effect [7] [%] | Percent Effect [8] [%] | Percent Effect [9] [%]
1 | CCc1cnc(C)nc1NCCN1CCCCCC1 | -0.998 | 5.2 | -1.3 | 10.8 | -0.295 | 0 | 14.3 | 0.592 | 14 | 16.1 | -4.71
2 | CC(NC(=O)NCCCN1CCCCCC1)c1nncn1C (configuration not stated) | -2.66 | 10.8 | -6.67 | 18.7 | 6.78 | -6.47 | -5.03 | 18 | 5.94 | 18.3 | -3.61
3 | CNC(=O)c1cccc(NC(=O)CN2CCN(S(C)(=O)=O)CC2)c1 | -3.07 | 18.9 | -6.24 | 18.5 | 5.57 | 4.22 | 13.8 | 8.76 | 5.38 | 16.1 | -3.08
4 | CCc1nc(CN2CCCC(NCc3ccc(C(N)=O)cc3)C2)no1 (configuration not stated) | -4.14 | 2.53 | -1.56 | 9.52 | 2.93 | 1.14 | -0.246 | 12.3 | -0.493 | 1.27 | -2.88
5 | CCCS(=O)(=O)N1CCC2(CC1)CN(c1ccccn1)CCO2 | -4.44 | 4 | -4.84 | -5.06 | -11 | -11.8 | 11.8 | -5.14 | 0 | -2.56 | -7.42
6 | Cc1nccn1-c1cc(CNC(=O)CCC2CCCO2)ccn1 (configuration not stated) | -0.34 | 26.3 | 1.23 | -7.85 | 3.08 | 1.8 | 18.9 | 3.69 | 8.37 | 28.4 | -9.77
7 | O=C1NC2(CCN(C(=O)c3ccccc3)CC2)CC1c1cccnc1 (configuration not stated) | -4.51 | -2.74 | -3.55 | 5.92 | 9.32 | -6.39 | 2.65 | -28.6 | 6.25 | 13.6 | -2.24
8 | CNc1cc(C2CCCN2Cc2ccccc2OCC(=O)O)ccn1 (configuration not stated) | -3.95 | 1.35 | 11.6 | 2.57 | -3.16 | 0.232 | 2.34 | 4.49 | 5.38 | 9.09 | -8.55
9 | CCn1nnc2c1C(COC)CN(Cc1ccsc1)C2 (configuration not stated) | -6.4 | 5.41 | 1.42 | -2.12 | -5.77 | -2.73 | 10.2 | -14.5 | 2.15 | 3.7 | -3.53
10 | Cc1nnc(CN2CCCC(c3cc(C(N)=O)[nH]n3)C2)o1 (configuration not stated) | -3.02 | -5.41 | 0.969 | 11.5 | -1.23 | 0 | -2.34 | 2.07 | -1.48 | -1.24 | 1.61
11 | Cc1sc(NC(=O)CN(C)S(C)(=O)=O)c(C#N)c1C | -2.06 | 7.79 | 7.85 | -2.17 | -6.8 | -29 | 13.4 | 2.12 | 5.29 | 8.97 | -6.9
12 | CSCC(=O)N1C[C@H]2CC[C@@H]1CN(Cc1ccccc1)C2 | -2.57 | 8.22 | 14.1 | -0.0854 | 0 | 0.455 | 10.8 | 15.3 | 11.8 | 12.5 | -6.22
13 | Cc1nn(-c2ccccc2)c2c1C(c1ccc(C(=O)O)cc1)CC(=O)N2 (configuration not stated) | -4.78 | 10.7 | -3.15 | 13.8 | 6.33 | 2.6 | 7.85 | 11.5 | 3.83 | 6.17 | -14.9
14 | CCS(=O)(=O)NC(C(=O)NC)c1ccc(F)c(F)c1 (configuration not stated) | -1.19 | 2.7 | -9.93 | 0.659 | 0.195 | 2.92 | 10.7 | -11.3 | 9.9 | 20.7 | -7.3
15 | Cn1ccnc1CN1CCN(CC(O)c2cccc(F)c2)CC1 (configuration not stated) | -1.52 | 18.2 | -1.07 | 4.38 | -0.49 | -1.9 | 15.4 | -1.78 | 6.67 | 18.8 | -11.3
16 | Nc1nccc(NCc2cc3n(n2)CCCN(C(=O)C2CCC2)C3)n1 | -4.85 | 8.22 | 2.89 | 2.05 | -0.794 | -3.59 | 14.5 | 9.88 | 4.17 | 11.1 | -0.468
17 | CCn1cc(CN2C[C@@H]3CCCN3C[C@@H]2CCSC)c(C)n1 | -1.75 | 5.33 | 8.44 | 4.09 | -4.53 | 2.1 | 8.37 | 3.9 | 3.19 | 6.41 | 0.13
